Source: PubChem BioAssay
HT1080NT lethal – kills 2HG-producing HT-1080-NT fibrosarcoma cells; HT-1080-NT fibrosarcoma viability, CellTiter-Glo ATP luminescence, 48 h; Potency, µM (top dose mostly 46.1 µM), without a hit: at the top dose activity, negative = less viability, most hits filed as cytotoxic; 360,000 compounds, 1.6% hits; AID 686970;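 note: NT is the 2HG producing partner of a matched IDH1 knockdown line; 0% = DMSO-treated cells and -100% = media-only wells without cells; nearly all actives have a fitted effect of over 55% in size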
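Viability of the 2HG-overproducing fibrosarcoma line after 48 hours of compound exposure at 37 degrees C was determined by luminescence with CellTiter-Glo, and concentration-effect curves were then fitted and categorized.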
DT40 TDP1 CPT – DT40-hTDP1 cell growth loss with CPT. chicken DT40 Tdp1-/-;hTDP1 cells + 20 nM CPT, ATP luminescence, 48 h. Potency, µM (series often up to 46.2 µM), for the others: at the highest dose activity change, negative = growth inhibition, actives largely listed as inhibitors. 420,000 compounds, 12% hits. AID 686979; note: nearly all actives have a fitted effect of over 55% in size
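Chicken DT40 Tdp1-/- cells stably complemented with human TDP1 were seeded at 400 cells/well in medium containing 20 nM camptothecin, exposed to pin-transferred compounds, and grown at 37 °C for at least 48 hr. Viability was read as ATP luminescence.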
HT1080 IDH1KD tx – kills HT-1080 cells with IDH1 knockdown. HT-1080 IDH1 knockdown viability, ATP luminescence, 48 h. Potency, µM (titrated, usually from 46.1 µM), for inactives: at the highest dose activity, negative = toxicity, most hits filed as cytotoxic. 360,000 compounds, 2% hits;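 note: 0% = DMSO wells and -100% = cell-free medium wells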
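CellTiter-Glo luminescence after 48 h compound exposure at 37 degrees C of IDH1-knockdown HT-1080 cells in 5% FBS RPMI. %Activity scaled between DMSO wells and cell-free media wells, with curves fitted and assigned curve classes.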
KB-3-1 tox – kills parental KB-3-1 adenocarcinoma cells; KB-3-1 viability, CellTiter-Glo ATP luminescence, 72 h; Potency, µM (series often up to 46.1 µM), most hits filed as cytotoxic; 400,000 compounds, 1.4% hits; note: nearly all actives have a fitted effect of over 60% in size
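Here the drug-naive KB-3-1 line serves as comparator for MDR sub-line selectivity; cells received compound titrations, 72 h at 37 °C, then CellTiter-Glo readout.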
KB-V1 MDR tox – kills drug-selected multidrug resistant KB-V1 cells. KB-V1 MDR cells viability, CellTiter-Glo, 72 h. Potency, µM (highest dose often 46.1 µM), hits mostly cytotoxic. 400,000 compounds, 3.4% hits. AID 1347076; note: nearly all actives have a fitted effect of over 60% in size
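Cytotoxicity via CellTiter-Glo luminescence after 72 h compound exposure at 37 degrees C. Cells: drug-selected KB-V1 line, DMEM phenol-red free plus 10% FBS. Compounds tested at multiple concentrations; normalized data fitted to concentration-effect curves.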
TDP1 cell noCPT – qHTS for Inhibitors of human tyrosyl-DNA phosphodiesterase 1 (TDP1): qHTS in cells in absence of CPT | DT40 Tdp1-/- hTDP1 cells, no CPT, ATP luminescence, 48 h | Potency, µM (series often up to 46.2 µM), inactives show at the highest dose activity change, negative = growth inhibition, usual class: inhibitors | 420,000 compounds, 15% hits | AID 686978, 2013; note: nearly all actives have a fitted effect of over 55% in size
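Camptothecin absent (DMSO only). Human TDP1-complemented DT40 knockout cells, 400 cells/well, 37 °C for minimum 48 hr; ATP measured via CellTiter-Glo, 30 min dark incubation, luminescence.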
The depositor's hits bear a star; i = inactive; ? = inconclusive; . = no result given; [ ] = dose if it differs, or a comment. Most compounds without a hit are left out; they make up all but 19% or so of the library. Calls come from the whole dose curve; as a rule, active = well fitted curve in the direction sought with a large enough effect; inconclusive = small, poorly fitted or top-dose-only effect, or another doubt; inactive = no such curve, though single readings can be large; an effect the other way counts as inactive or inconclusive. Unless noted, % is set by controls: 0 for no effect and ±100 for the full control effect; potency is the fitted concentration of half-maximal effect.

SMILES | HT1080NT lethal | DT40 TDP1 CPT | HT1080 IDH1KD tx | KB-3-1 tox | KB-V1 MDR tox | TDP1 cell noCPT
Cc1ccc(Cn2c(=O)c3cccnc3n(CC(=O)Nc3cc(Cl)ccc3C)c2=O)cc1 | . | -21.6% | . | i | i | ?
COc1ccc(NC(=O)c2ccccc2)cc1 | -8.3% | ? | -8.5% | i | i | ?
CC(=O)CCC(=O)O | . | 15.8% | . | . | . | -3.3%
Cc1ccc2nc(-c3ccc(NC(=O)CSc4ccccc4)cc3)[nH]c2c1 | ? | 10.3µM* | 12.6µM* | i | i | 16.4µM*
O=S(=O)(NC1c2cccc3cccc(c23)C1N1CCN(CCO)CC1)c1ccccc1 (stereo unspecified) | -29.2% | ? | ? | ? | ? | 14.6µM*
N/C(=N\OC(=O)c1cc(-c2ccccc2)nc2ccccc12)c1ccccn1 | 8.8% | 13µM* | 4.5% | i | i | 11.6µM*
COc1cc2ncc(C(=O)c3ccc(C)cc3)c(N3CCCCC3)c2cc1OC | . | 11.6µM* | . | i | i | 11.6µM*
CCN(Cc1ccccc1)Cc1c(O)ccc2oc(C)c(C(=O)Nc3ccc(C)cc3C)c12 | . | 7.31µM* | . | . | . | 7.31µM*
CC(C)n1c(C(F)(F)F)nc2cc(C(=O)N3CCCCC3)ccc21 | 26.1% | 1.7% | 17.2% | i | i | -7.8%
Cc1cccc(N2CCN(C(=O)c3ccc(CS(=O)Cc4cccc(Cl)c4)o3)CC2)c1C (stereo unspecified) | 1.8% | ? | -2.5% | i | i | ?
COc1ccc(S(=O)(=O)Oc2ccc3cccc(N)c3c2)cc1 | -23.1% | ? | -26.9% | ? | ? | ?
CC1=CC(=O)C(C(C)=Nc2cccc(Cl)c2)C(=O)O1 (stereo unspecified) | 2.8% | 9.4% | 0.7% | i | i | -7.6%
CCOC(=O)N1CCC(N(CCCOC)C(=O)Nc2ccc(CC)cc2)CC1 | -15.0% | 18.4µM* | 13.2%[9.24 µM] | i | i | 13µM*
C/C(=N\Nc1ccc2nncn2n1)c1ccccn1 | ? | 2.31µM* | ? | ? | i | 4.61µM*
O=Cc1ccccc1Oc1ccccc1 | -0.1% | ? | -0.4% | i | ? | 11.6µM*
Cc1c(C(=O)N2CCCC2)oc2c1-c1[nH]ncc1CC2 | -0.1% | -21.0% | 14.6% | i | i | -27.8%
CC1(c2cccc(Br)c2)NC(=O)N(CC(=O)Nc2ccc3c(c2)OCO3)C1=O (stereo unspecified) | -4.0% | -16.4% | -32.5% | i | i | -25.8%
O=C1NC(=O)C(CC(=O)N(c2ccccc2)C2(C(=O)NC3CCCC3)CCCCC2)N1 (stereo unspecified) | -0.3% | -27.7% | -0.7% | i | i | -13.9%
CCOC(=O)c1sc2nc(CSc3ccccc3)nc(N3CCC(C(N)=O)CC3)c2c1C | ? | ? | 23.1µM* | i | ? | 23.1µM*
CCOC(=O)N1CCN(C(=O)COc2cccc3c2CCN(Cc2ccccc2F)C3=O)CC1 | -13.0% | 20.6µM* | -21.4% | i | i | 14.6µM*
Cc1ccc(S(=O)(=O)N(C)c2ccc(C(=O)N3CCCCC3)cc2)cc1 | -1.0% | 9.2µM* | -8.8% | i | ? | ?
O=C(CSc1nnc(COc2ccccc2)o1)NCCc1ccccc1 | -1.2% | 8.2µM* | ? | ? | i | 7.31µM*
Cc1noc(C)c1COc1ccccc1C(=O)N1CCN(c2cccc(C(F)(F)F)c2)CC1 | ? | 5.17µM* | ? | ? | ? | 4.61µM*
NCCO | . | 6.4%[92.5 µM] | . | . | . | 7.3%[92.5 µM]
CC(C)N(CCNC(=O)c1oc(=O)c2ccccc2c1-c1ccccc1)Cc1ccco1 | -15.4% | -20.1% | -10.1% | i | i | ?
SMILES | HT1080NT lethal | DT40 TDP1 CPT | HT1080 IDH1KD tx | KB-3-1 tox | KB-V1 MDR tox | TDP1 cell noCPT
CCCCNC(=O)C1CC(c2cccc([N+](=O)[O-])c2)=NO1 (stereo unspecified) | -0.6% | -10.2% | -3.0% | i | i | -14.7%
Cc1ccc(-n2cc(C(=O)Oc3ccc(F)cc3)c3ccccc3c2=O)cc1 | . | 16.4µM* | . | i | i | ?
COCCNC(=O)CCCn1c(SCC(=O)c2ccc(Br)cc2)nc2c(sc3ccccc32)c1=O | . | -5.4% | . | . | . | -2.5%
CCC[N+](CC#Cc1ccccc1)(CCC)CC(=O)OC | 11.5% | ? | 14.8% | i | ? | 4.3%
COC(=O)C1=CN(Cc2ccc(OC)c(OC)c2)C=C(C(=O)OC)C1c1ccccc1F | -5.1% | ? | -21.8% | i | i | ?
COc1ccccc1NS(=O)(=O)c1ccc(-c2cc(C)no2)s1 | ? | 7.31µM* | ? | 7.31µM* | ? | 7.31µM*
COc1cccc(CNC(=O)c2nn(-c3ccccc3Cl)nc2CO)c1 | . | ? | . | . | . | -28.3%
COc1ccccc1NS(=O)(=O)c1cc(C(=O)NC2CC(C)(C)NC(C)(C)C2)ccc1Cl | -6.8% | -15.3% | 10.7% | i | ? | 2.7%
O=C(NCC[C@@H]1CC[C@@H](NC(=O)c2cnccn2)[C@@H](CO)O1)c1ccc2c(c1)OCO2 | 20.9% | -2.0% | 10.7% | i | i | 0.1%
CC(C)c1ccc(C(C)NCCS(=O)(=O)c2ccc(Cl)cc2)cc1 (stereo unspecified) | -17.2% | 20.6µM* | -28.9% | i | ? | 11.6µM*
Cc1cc(C)c(NC(=O)CN(C)CC(=O)Nc2cccc(S(=O)(=O)N(C)c3ccccc3)c2)c(C)c1 | -11.0% | ? | -18.3% | i | ? | 23.1µM*
Cc1nc2ccccc2c(=O)n1NCc1cc(Br)cs1 | 1.1% | ? | 5.6% | i | i | 14.6µM*
O=C(Cc1ccccc1)N/N=C/c1ccc(-c2ccc([N+](=O)[O-])cc2)o1 | 0.1% | -14.7% | -0.4% | i | i | ?
CCN(CC)S(=O)(=O)c1cccc(C(=O)NC2CCCCC2)c1 | -13.3% | -8.6% | ? | i | 18.4µM* | ?
CC1CCCC(C)N1C(=O)c1ccc(S(=O)(=O)NCc2ccco2)cc1 (stereo unspecified) | -2.8% | ? | -7.4% | i | i | 23.1µM*
O=C(Nc1ccc(C(F)(F)F)cc1)c1ccccc1 | 49.1% | -6.8% | 7.5% | i | i | -13.7%
